# ± gives the standard deviation of the averaged measurements.
# Assays:
# Test in all cases: promoter activity interaction Z-score (Lux/OD deviation from empty-vector control); higher = stronger promoter induction by the compound
# [1] = tested on: E. coli BW25113 acrABp lux reporter
# How it was run: (§1)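 Reporter strains of E. coli BW25113 grew at 37°C in 40 µl LB Lennox in 384-well plates. Readings of OD600 and luminescence were taken every 30 min over 12 h, integrated over 0–8 h (wild type) or 1–9 h (deletion strains), and wells below 10% of the median growth value were excluded. Scores are Z-transformed residuals of growth-normalised luminescence from a fit against a control.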
# [2] = tested on: E. coli BW25113 micFp lux reporter
# How it was run: as §1
# [3] = tested on: E. coli BW25113 ompFp lux reporter
# How it was run: as §1
# [4] = tested on: E. coli BW25113 robp lux reporter
# How it was run: as §1
# [5] = tested on: E. coli BW25113 soxSp lux reporter
# How it was run: as §1
# [6] = tested on: E. coli BW25113 tolCp lux reporter
# How it was run: as §1
# [7] = 1.8 µg/ml, genetic background: wild type
# [8] = 1.8 µg/ml, genetic background: ΔmarA
# [9] = 1.8 µg/ml, genetic background: Δrob
# [10] = 1.8 µg/ml, genetic background: ΔsoxS
# [11] = 3.7 µg/ml, genetic background: wild type
# [12] = 3.7 µg/ml, genetic background: ΔmarA
# [13] = 3.7 µg/ml, genetic background: Δrob
# [14] = 3.7 µg/ml, genetic background: ΔsoxS
# [15] = 7.3 µg/ml, genetic background: wild type
# [16] = 7.3 µg/ml, genetic background: ΔmarA
# [17] = 7.3 µg/ml, genetic background: Δrob
# [18] = 7.3 µg/ml, genetic background: ΔsoxS
# [19] = 14.7 µg/ml, genetic background: wild type
# [20] = 14.7 µg/ml, genetic background: ΔmarA
# [21] = 14.7 µg/ml, genetic background: ΔsoxS
structure (smiles),measurement,setting,value
CC[C@H]1OC(=O)[C@H](C)[C@@H](O[C@H]2C[C@@](C)(OC)[C@@H](O)[C@H](C)O2)[C@H](C)[C@@H](O[C@@H]2O[C@H](C)C[C@H](N(C)C)[C@H]2O)[C@](C)(O)C[C@@H](C)C(=O)[C@H](C)[C@@H](O)[C@]1(C)O [Erythromycin],promoter activity interaction Z-score,[1]; [7],0.453 ± 0.14
same,promoter activity interaction Z-score,[1]; [8],0.681 ± 0.23
same,promoter activity interaction Z-score,[1]; [9],0.159 ± 0.56
same,promoter activity interaction Z-score,[1]; [10],0.201 ± 0.23
same,promoter activity interaction Z-score,[1]; [11],0.762 ± 0.17
same,promoter activity interaction Z-score,[1]; [12],-1.09 ± 0.061
same,promoter activity interaction Z-score,[1]; [13],0.417 ± 0.063
same,promoter activity interaction Z-score,[1]; [14],1.35 ± 1.5
same,promoter activity interaction Z-score,[1]; [15],1.66 ± 0.12
same,promoter activity interaction Z-score,[1]; [16],-0.406 ± 0.24
same,promoter activity interaction Z-score,[1]; [17],1.7 ± 0.48
same,promoter activity interaction Z-score,[1]; [18],2.23 ± 1.1
same,promoter activity interaction Z-score,[1]; [19],7.47 ± 0.26
same,promoter activity interaction Z-score,[2]; [7],0.913 ± 0.45
same,promoter activity interaction Z-score,[2]; [8],-0.122 ± 0.027
same,promoter activity interaction Z-score,[2]; [9],-0.273 ± 0.066
same,promoter activity interaction Z-score,[2]; [10],0.0903 ± 0.17
same,promoter activity interaction Z-score,[2]; [11],0.742 ± 0.35
same,promoter activity interaction Z-score,[2]; [12],-0.1986 ± 0.0018
same,promoter activity interaction Z-score,[2]; [13],-0.176 ± 0.13
same,promoter activity interaction Z-score,[2]; [14],0.695 ± 0.24
same,promoter activity interaction Z-score,[2]; [15],0.748 ± 0.99
same,promoter activity interaction Z-score,[2]; [16],-0.167 ± 0.085
same,promoter activity interaction Z-score,[2]; [17],-0.148 ± 0.073
same,promoter activity interaction Z-score,[2]; [18],-0.224 ± 0.12
same,promoter activity interaction Z-score,[2]; [19],-1.13 ± 0.77
same,promoter activity interaction Z-score,[2]; [20],-0.537 ± 0.026
same,promoter activity interaction Z-score,[2]; [21],-0.792 ± 0.2
same,promoter activity interaction Z-score,[3]; [7],0.573 ± 0.45
same,promoter activity interaction Z-score,[3]; [8],0.458 ± 0.21
same,promoter activity interaction Z-score,[3]; [9],0.2177 ± 0.0014
same,promoter activity interaction Z-score,[3]; [10],0.925 ± 0.37
same,promoter activity interaction Z-score,[3]; [11],0.894 ± 0.58
same,promoter activity interaction Z-score,[3]; [12],0.288 ± 0.31
same,promoter activity interaction Z-score,[3]; [13],1.58 ± 1.1
same,promoter activity interaction Z-score,[3]; [14],2.48 ± 1.1
same,promoter activity interaction Z-score,[3]; [15],1.78 ± 0.84
same,promoter activity interaction Z-score,[3]; [16],1.17 ± 0.52
same,promoter activity interaction Z-score,[3]; [17],1.96 ± 2
same,promoter activity interaction Z-score,[3]; [18],1.97 ± 0.072
same,promoter activity interaction Z-score,[3]; [19],-0.66 ± 0.73
same,promoter activity interaction Z-score,[3]; [21],-1.6
same,promoter activity interaction Z-score,[4]; [7],-0.139 ± 0.59
same,promoter activity interaction Z-score,[4]; [8],-0.666 ± 0.22
same,promoter activity interaction Z-score,[4]; [9],-0.816 ± 0.1
same,promoter activity interaction Z-score,[4]; [10],-0.469 ± 0.72
same,promoter activity interaction Z-score,[4]; [11],-0.638 ± 0.12
same,promoter activity interaction Z-score,[4]; [12],-2.16 ± 0.55
same,promoter activity interaction Z-score,[4]; [13],-1.32 ± 0.2
same,promoter activity interaction Z-score,[4]; [14],-0.16 ± 0.77
same,promoter activity interaction Z-score,[4]; [15],-2.01 ± 0.31
same,promoter activity interaction Z-score,[4]; [16],-2.33 ± 0.13
same,promoter activity interaction Z-score,[4]; [17],-2.18 ± 0.23
same,promoter activity interaction Z-score,[4]; [18],-2.29 ± 0.77
same,promoter activity interaction Z-score,[4]; [19],-2.43 ± 0.2
same,promoter activity interaction Z-score,[4]; [20],-3.56 ± 0.35
same,promoter activity interaction Z-score,[5]; [7],0.111 ± 0.015
same,promoter activity interaction Z-score,[5]; [8],0.214 ± 0.046
same,promoter activity interaction Z-score,[5]; [9],-0.111 ± 0.089
same,promoter activity interaction Z-score,[5]; [10],0.0397 ± 0.3
same,promoter activity interaction Z-score,[5]; [11],-0.0179 ± 0.043
same,promoter activity interaction Z-score,[5]; [12],-0.0482 ± 0.098
same,promoter activity interaction Z-score,[5]; [13],0.228 ± 0.28
same,promoter activity interaction Z-score,[5]; [14],0.647 ± 0.18
same,promoter activity interaction Z-score,[5]; [15],0.0493 ± 0.044
same,promoter activity interaction Z-score,[5]; [16],0.351 ± 0.19
same,promoter activity interaction Z-score,[5]; [17],0.215 ± 0.16
same,promoter activity interaction Z-score,[5]; [18],1.65 ± 0.52
same,promoter activity interaction Z-score,[5]; [19],0.956 ± 0.22
same,promoter activity interaction Z-score,[5]; [20],0.78 ± 0.098
same,promoter activity interaction Z-score,[5]; [21],3.05 ± 2.9
same,promoter activity interaction Z-score,[6]; [7],0.39 ± 0.18
same,promoter activity interaction Z-score,[6]; [8],-0.768 ± 0.45
same,promoter activity interaction Z-score,[6]; [9],-0.66 ± 0.14
same,promoter activity interaction Z-score,[6]; [10],-0.318 ± 0.13
same,promoter activity interaction Z-score,[6]; [11],0.0127 ± 0.24
same,promoter activity interaction Z-score,[6]; [12],-1.38 ± 0.97
same,promoter activity interaction Z-score,[6]; [13],-0.333 ± 1.4
same,promoter activity interaction Z-score,[6]; [14],-0.0456 ± 0.47
same,promoter activity interaction Z-score,[6]; [15],0.177 ± 1.4
same,promoter activity interaction Z-score,[6]; [16],-0.63 ± 0.74
same,promoter activity interaction Z-score,[6]; [17],0.449 ± 2.3
same,promoter activity interaction Z-score,[6]; [18],0.434 ± 0.85
same,promoter activity interaction Z-score,[6]; [19],1.66 ± 1.9
same,promoter activity interaction Z-score,[6]; [20],-1.14 ± 3.2
same,promoter activity interaction Z-score,[6]; [21],0.542 ± 0.66

# — the supplement of paper PMC12282887
